Holding throughout (experiment): DAPPL (digital affinity profiling via proximity ligation, sequencing); 10 mM Tris-HCl pH 7.5, 50 mM NaCl, 1 mM DTT, 4% glycerol, room temperature, 30 min; GST-TFs on glutathione beads, 16-mer random dsDNA library, 0.1% formaldehyde crosslink after washing; high values mean tight binding
Assay [1] addresses T1, FEV (Homo sapiens, UniProt Q99581 1-238).
T1 sequence: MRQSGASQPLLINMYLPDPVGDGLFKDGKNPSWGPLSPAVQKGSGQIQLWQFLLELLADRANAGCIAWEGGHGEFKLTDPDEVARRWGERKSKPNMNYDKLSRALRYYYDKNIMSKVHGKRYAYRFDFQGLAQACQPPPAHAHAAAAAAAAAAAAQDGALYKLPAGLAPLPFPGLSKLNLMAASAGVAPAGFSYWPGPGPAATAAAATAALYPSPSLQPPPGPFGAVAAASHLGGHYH
To be noted: protein: recombinant; tags: N-terminal GST; dsDNA, one strand shown. A digest of the protocol:
(§1)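 Binding signal is given per hexamer as its read frequency for a factor divided by its frequency in the tag-only sample. GST-fused human transcription factors were expressed in yeast, captured on glutathione beads, barcoded with DNA and pooled with that sample, then incubated with 200 nmole of a 16-mer random double-stranded DNA library in Tris/NaCl/DTT/glycerol buffer for 30 min at room temperature. The pools were then washed, crosslinked, proximity-ligated, amplified by PCR and sequenced on an Illumina NextSeq500.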

Assay [2] addresses ETV5 (Homo sapiens, UniProt P41161 1-510). The conditions noted are these: protein: recombinant; tags: N-terminal GST; dsDNA, one strand shown. The gist of the method: as §1
Assay [3] deals with HSF1 (Homo sapiens, UniProt Q00613 1-529). The conditions noted are these: protein: recombinant; tags: N-terminal GST; chain copies: 3; dsDNA, one strand shown. A digest of the protocol:
as §1

Assay [4] concerns the target T2, SPIC (Homo sapiens, UniProt Q8N5J4 1-248).
T2 sequence: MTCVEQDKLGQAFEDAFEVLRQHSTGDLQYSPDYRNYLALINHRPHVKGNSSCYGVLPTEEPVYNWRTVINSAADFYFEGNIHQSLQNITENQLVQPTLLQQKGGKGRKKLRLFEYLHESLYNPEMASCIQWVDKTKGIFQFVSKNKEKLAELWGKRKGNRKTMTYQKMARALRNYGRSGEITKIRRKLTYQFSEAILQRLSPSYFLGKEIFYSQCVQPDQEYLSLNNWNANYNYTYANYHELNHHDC
The conditions noted are these: protein: recombinant; tags: N-terminal GST; dsDNA, one strand shown. The gist of the method: as §1

Assay [5] concerns the target ELF4 (Homo sapiens, UniProt Q99607 1-663). The conditions noted are these: protein: recombinant; tags: N-terminal GST; dsDNA, one strand shown. A digest of the protocol:
as §1

Assay [6] concerns the target T3, ELK4 (Homo sapiens, UniProt P28324-2 1-405).
T3 sequence: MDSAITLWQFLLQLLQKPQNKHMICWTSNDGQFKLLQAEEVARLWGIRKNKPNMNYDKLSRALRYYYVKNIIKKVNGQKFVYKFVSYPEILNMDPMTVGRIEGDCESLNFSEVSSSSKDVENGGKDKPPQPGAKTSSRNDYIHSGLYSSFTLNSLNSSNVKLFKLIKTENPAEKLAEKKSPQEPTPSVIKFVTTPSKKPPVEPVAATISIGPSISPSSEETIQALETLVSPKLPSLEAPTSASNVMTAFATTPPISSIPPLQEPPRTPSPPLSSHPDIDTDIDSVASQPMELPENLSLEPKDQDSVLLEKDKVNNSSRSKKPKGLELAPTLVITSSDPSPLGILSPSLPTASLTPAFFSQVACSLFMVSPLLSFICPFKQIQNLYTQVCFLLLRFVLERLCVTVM
To be noted: protein: recombinant; tags: N-terminal GST; dsDNA, one strand shown. A digest of the protocol:
as §1

Assay [7] deals with T4, ETV2 (Homo sapiens, UniProt O00321 1-342).
T4 sequence: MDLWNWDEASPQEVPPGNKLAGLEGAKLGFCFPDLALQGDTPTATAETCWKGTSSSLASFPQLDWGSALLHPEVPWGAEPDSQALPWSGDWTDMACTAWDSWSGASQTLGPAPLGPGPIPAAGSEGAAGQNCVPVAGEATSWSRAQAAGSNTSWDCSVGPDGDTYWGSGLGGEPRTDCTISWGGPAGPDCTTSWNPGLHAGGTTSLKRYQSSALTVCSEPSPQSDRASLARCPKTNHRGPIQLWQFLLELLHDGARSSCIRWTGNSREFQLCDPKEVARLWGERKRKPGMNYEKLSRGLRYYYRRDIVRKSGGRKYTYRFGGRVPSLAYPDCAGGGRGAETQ
The conditions noted are these: protein: recombinant; tags: N-terminal GST; dsDNA, one strand shown. A digest of the protocol: as §1

Assay [8] concerns the target T5, ELF3 (Homo sapiens, UniProt P78545 1-371).
T5 sequence: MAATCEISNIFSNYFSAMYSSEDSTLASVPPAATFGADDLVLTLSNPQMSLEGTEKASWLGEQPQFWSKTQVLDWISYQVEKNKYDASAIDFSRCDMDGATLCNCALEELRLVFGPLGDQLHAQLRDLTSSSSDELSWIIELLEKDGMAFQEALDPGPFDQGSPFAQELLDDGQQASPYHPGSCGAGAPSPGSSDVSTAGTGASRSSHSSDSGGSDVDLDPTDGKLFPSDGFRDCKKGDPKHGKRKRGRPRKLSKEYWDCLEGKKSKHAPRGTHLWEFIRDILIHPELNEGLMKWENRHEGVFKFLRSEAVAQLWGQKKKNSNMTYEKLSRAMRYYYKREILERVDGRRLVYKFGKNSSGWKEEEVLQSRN
To be noted: protein: recombinant; tags: N-terminal GST; dsDNA, one strand shown. A digest of the protocol: as §1

Assay [9] has as its target CRX (Homo sapiens, UniProt O43186 1-299). The conditions noted are these: protein: recombinant; tags: N-terminal GST; dsDNA, one strand shown. A digest of the protocol:
as §1

In assay [10] the target is ETV1 (Homo sapiens, UniProt P50549 1-477). To be noted: protein: recombinant; tags: N-terminal GST; dsDNA, one strand shown. The gist of the method: as §1
ETV1, sequence (P50549 whole entry): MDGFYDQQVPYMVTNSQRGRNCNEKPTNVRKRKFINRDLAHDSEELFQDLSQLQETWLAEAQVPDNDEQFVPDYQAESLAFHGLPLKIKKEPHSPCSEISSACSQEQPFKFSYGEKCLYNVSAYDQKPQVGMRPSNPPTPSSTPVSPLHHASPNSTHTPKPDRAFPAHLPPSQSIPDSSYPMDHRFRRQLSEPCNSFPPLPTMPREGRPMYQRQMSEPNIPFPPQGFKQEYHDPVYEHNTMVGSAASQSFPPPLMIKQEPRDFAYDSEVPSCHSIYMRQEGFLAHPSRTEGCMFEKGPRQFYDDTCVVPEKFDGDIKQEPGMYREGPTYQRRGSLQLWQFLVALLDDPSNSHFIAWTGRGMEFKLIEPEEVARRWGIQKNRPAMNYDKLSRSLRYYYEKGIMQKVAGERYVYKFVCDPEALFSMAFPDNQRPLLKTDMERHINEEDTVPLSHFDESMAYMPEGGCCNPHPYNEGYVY
For assay [11], the target named is T6, ERF (Homo sapiens, UniProt P50548 1-548).
T6 sequence: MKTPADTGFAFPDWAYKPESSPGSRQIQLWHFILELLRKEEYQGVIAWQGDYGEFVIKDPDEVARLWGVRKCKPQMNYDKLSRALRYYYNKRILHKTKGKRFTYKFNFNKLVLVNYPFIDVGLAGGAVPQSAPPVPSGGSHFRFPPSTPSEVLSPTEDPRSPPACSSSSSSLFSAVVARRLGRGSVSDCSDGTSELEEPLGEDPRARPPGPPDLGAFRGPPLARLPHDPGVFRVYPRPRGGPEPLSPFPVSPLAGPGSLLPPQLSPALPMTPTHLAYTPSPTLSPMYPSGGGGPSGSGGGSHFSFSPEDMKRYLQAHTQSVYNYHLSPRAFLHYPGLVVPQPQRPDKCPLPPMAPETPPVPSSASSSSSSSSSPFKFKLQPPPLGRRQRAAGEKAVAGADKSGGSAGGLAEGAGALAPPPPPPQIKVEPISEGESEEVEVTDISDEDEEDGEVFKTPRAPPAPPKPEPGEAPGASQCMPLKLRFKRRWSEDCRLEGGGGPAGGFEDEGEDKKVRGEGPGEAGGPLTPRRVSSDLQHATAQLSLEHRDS
To be noted: protein: recombinant; tags: N-terminal GST; dsDNA, one strand shown. The gist of the method: as §1

The target of assay [12] is T7, ETV3L (Homo sapiens, UniProt Q6ZN32 1-361).
T7 sequence: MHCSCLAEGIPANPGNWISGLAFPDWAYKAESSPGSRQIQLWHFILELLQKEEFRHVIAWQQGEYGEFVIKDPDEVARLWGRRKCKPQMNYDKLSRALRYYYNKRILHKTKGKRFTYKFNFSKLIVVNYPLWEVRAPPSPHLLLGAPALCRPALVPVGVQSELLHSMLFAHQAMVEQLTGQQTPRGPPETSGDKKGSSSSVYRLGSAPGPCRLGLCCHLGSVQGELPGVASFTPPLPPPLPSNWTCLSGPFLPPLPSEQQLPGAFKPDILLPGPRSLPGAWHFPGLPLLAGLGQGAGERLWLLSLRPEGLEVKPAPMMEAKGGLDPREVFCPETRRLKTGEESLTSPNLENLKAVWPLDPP
To be noted: protein: recombinant; tags: N-terminal GST; dsDNA, one strand shown. The gist of the method:
as §1

Assay [13] has as its target T8, ETS2 (Homo sapiens, UniProt P15036 1-469).
T8 sequence: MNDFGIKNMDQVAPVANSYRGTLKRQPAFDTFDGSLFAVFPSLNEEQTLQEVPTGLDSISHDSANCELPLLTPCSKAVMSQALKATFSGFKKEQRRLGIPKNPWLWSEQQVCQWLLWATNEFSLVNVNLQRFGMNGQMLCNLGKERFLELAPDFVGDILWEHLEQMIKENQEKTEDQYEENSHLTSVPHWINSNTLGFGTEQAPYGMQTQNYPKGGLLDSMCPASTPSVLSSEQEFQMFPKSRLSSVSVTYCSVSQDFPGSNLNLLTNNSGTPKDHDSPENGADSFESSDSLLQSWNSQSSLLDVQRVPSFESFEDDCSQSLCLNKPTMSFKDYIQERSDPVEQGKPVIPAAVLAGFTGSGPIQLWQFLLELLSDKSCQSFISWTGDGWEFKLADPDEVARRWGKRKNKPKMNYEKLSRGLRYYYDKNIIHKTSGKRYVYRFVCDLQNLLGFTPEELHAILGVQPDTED
To be noted: protein: recombinant; tags: N-terminal GST; dsDNA, one strand shown. A digest of the protocol: as §1

Assay [14] addresses T9, SPDEF (Homo sapiens, UniProt O95238 1-335).
T9 sequence: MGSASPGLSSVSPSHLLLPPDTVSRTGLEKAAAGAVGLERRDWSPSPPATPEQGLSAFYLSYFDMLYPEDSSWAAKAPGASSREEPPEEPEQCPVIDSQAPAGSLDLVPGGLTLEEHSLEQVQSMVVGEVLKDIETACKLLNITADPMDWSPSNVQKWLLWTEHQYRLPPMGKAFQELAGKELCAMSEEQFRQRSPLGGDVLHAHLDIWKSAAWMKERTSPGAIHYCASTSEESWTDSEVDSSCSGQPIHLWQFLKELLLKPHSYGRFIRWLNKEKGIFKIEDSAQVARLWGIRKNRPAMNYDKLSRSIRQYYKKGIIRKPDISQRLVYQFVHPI
The conditions noted are these: protein: recombinant; tags: N-terminal GST; dsDNA, one strand shown. The gist of the method: as §1

The target of assay [15] is T10, ETV7 (Homo sapiens, UniProt Q9Y603 1-341).
T10 sequence: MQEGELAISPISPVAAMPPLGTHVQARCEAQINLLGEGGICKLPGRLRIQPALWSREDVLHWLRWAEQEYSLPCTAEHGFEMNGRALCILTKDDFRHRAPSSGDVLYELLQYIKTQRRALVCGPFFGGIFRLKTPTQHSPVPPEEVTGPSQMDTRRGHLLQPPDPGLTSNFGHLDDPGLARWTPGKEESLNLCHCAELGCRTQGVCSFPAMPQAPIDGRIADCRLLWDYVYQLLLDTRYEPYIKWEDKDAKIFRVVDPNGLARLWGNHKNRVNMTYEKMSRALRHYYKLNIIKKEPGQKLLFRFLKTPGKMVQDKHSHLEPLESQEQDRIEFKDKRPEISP
The conditions noted are these: protein: recombinant; tags: N-terminal GST; dsDNA, one strand shown. The gist of the method: as §1

Assay [16] concerns the target T11, ELF5 (Homo sapiens, UniProt Q9UKW6-2 1-255).
T11 sequence: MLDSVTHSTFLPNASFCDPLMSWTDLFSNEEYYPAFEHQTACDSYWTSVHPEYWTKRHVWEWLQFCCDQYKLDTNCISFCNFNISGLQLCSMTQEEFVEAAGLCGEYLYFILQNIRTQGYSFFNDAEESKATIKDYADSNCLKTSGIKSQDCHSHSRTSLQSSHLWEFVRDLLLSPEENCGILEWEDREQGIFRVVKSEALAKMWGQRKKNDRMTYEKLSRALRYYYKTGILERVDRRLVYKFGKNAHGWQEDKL
The conditions noted are these: protein: recombinant; tags: N-terminal GST; dsDNA, one strand shown. A digest of the protocol: as §1

Assay [17] addresses T12, ETV3 (Homo sapiens, UniProt P41162-2 1-143).
T12 sequence: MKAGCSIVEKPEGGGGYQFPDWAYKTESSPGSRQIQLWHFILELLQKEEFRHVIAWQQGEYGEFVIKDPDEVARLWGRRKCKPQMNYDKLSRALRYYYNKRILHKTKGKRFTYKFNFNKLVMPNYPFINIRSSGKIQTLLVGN
To be noted: protein: recombinant; tags: N-terminal GST; dsDNA, one strand shown. A digest of the protocol: as §1

Assay [18] has as its target ETV6 (Homo sapiens, UniProt P41212 1-452). The conditions noted are these: protein: recombinant; tags: N-terminal GST; dsDNA, one strand shown. The gist of the method: as §1

Results on 1 sequence are retold here after paper PMC7862700, “An all-to-all approach to the identification of sequence-specific readers for epigenetic DNA modifications on cytosine”.

ETV5, sequence (P41161 whole entry): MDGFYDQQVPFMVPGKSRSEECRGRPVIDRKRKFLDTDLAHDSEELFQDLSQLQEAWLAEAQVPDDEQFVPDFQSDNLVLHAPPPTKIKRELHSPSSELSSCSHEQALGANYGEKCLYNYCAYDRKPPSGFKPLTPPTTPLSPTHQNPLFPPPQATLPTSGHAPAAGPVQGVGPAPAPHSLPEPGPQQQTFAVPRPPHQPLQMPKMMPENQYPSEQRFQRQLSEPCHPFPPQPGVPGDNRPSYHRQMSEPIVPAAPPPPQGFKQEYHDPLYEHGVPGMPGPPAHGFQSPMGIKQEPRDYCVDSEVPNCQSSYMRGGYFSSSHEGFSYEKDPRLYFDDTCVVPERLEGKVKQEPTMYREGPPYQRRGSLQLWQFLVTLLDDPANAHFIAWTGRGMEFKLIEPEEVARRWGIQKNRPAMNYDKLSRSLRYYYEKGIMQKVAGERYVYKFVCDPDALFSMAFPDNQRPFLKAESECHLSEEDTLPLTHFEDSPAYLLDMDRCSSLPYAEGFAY
HSF1, sequence (Q00613 whole entry): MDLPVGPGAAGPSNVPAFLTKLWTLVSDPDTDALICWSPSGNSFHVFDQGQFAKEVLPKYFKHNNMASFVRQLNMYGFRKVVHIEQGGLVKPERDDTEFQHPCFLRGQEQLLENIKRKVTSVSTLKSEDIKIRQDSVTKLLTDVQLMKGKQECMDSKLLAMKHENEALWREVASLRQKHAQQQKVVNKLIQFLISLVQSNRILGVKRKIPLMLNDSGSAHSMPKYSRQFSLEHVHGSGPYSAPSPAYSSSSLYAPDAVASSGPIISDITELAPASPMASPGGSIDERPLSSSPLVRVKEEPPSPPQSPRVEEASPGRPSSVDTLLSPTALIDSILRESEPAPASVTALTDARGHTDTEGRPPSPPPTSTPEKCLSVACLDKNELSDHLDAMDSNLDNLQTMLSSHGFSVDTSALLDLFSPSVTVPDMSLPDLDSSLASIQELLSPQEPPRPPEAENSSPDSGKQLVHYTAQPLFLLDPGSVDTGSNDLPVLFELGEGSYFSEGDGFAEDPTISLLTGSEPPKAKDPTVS
ELF4, sequence (Q99607 whole entry): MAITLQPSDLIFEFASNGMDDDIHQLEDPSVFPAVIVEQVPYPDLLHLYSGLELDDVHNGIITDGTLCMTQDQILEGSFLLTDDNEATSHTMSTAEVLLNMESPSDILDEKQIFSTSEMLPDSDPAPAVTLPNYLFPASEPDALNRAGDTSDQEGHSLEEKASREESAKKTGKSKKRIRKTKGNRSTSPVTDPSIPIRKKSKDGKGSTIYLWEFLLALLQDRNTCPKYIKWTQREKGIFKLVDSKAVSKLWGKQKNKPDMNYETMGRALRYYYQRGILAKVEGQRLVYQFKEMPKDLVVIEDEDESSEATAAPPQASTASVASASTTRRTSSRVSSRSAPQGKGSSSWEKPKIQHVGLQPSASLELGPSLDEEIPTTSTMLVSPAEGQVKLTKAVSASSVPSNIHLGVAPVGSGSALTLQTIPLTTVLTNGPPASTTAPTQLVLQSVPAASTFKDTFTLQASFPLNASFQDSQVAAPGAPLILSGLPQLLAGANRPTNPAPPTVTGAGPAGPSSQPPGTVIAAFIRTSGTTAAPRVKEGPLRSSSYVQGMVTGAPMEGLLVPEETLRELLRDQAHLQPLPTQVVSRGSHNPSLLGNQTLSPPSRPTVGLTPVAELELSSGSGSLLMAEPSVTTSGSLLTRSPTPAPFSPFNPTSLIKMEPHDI
ETV6, sequence (P41212 whole entry): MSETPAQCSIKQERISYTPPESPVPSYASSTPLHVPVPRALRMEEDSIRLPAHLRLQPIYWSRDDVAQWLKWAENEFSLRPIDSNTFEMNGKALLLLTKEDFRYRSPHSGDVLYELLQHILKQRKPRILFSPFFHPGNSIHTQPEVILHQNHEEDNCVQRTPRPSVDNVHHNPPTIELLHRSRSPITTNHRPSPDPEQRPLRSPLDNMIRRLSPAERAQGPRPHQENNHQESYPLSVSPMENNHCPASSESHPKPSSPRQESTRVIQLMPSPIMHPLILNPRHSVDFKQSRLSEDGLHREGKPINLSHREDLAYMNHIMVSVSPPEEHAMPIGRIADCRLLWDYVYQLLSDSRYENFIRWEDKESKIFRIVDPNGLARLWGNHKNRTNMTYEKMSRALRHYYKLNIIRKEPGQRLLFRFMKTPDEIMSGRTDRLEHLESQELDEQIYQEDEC
CRX, sequence (O43186 whole entry): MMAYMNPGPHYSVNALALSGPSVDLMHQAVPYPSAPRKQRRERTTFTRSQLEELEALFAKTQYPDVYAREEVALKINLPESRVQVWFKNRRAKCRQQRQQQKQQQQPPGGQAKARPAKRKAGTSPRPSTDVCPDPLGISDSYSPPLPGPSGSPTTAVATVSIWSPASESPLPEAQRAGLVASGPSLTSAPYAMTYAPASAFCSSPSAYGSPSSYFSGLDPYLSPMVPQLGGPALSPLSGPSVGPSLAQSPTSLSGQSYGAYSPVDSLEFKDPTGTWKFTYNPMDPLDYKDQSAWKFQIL

For the sequence TAGTGG, the binding signal in assay [1] is 1.21 fold enrichment (6-mer frequency, TF over GST control); in assay [2] it was 1.11 fold enrichment (6-mer frequency, TF over GST control); in [3], 1.33 fold enrichment (6-mer frequency, TF over GST control); in [4], 1.24 fold enrichment (6-mer frequency, TF over GST control); in assay [5], 1.15 fold enrichment (6-mer frequency, TF over GST control); in assay [6], 1.37 fold enrichment (6-mer frequency, TF over GST control). In addition, the binding signal is 1.15 fold enrichment (6-mer frequency, TF over GST control) in assay [7]; 1.1 fold enrichment (6-mer frequency, TF over GST control) in assay [8]; 1.52 fold enrichment (6-mer frequency, TF over GST control) in [9]; 1.14 fold enrichment (6-mer frequency, TF over GST control) in assay [10]; 1.18 fold enrichment (6-mer frequency, TF over GST control) in [11]; 1.15 fold enrichment (6-mer frequency, TF over GST control) in assay [12]. For the same sequence, the binding signal in assay [13] is 1.28 fold enrichment (6-mer frequency, TF over GST control); in [14], 1.1 fold enrichment (6-mer frequency, TF over GST control); in [15], 1.17 fold enrichment (6-mer frequency, TF over GST control); in assay [16], 1.12 fold enrichment (6-mer frequency, TF over GST control); in assay [17], 1.1 fold enrichment (6-mer frequency, TF over GST control); in [18], 1.16 fold enrichment (6-mer frequency, TF over GST control).
